{"source": "PubChem BioAssay (NCATS)", "note": "Inconclusive results are not listed. Activity calls are given as the source filed them. Unless noted, calls come from the whole dose curve; as a rule, active = well fitted inhibition curve with a large enough effect; inconclusive = small, poorly fitted or top-dose-only effect; inactive = no such curve, though single readings can be large or run the other way.", "data": [{"experiment": "Primary qHTS for small molecule stabilizers of the endoplasmic reticulum resident proteome: Secreted ER Calcium Modulated Protein (SERCaMP) assay (AID 1508630); note: % is set by controls: 0 for no effect and ±100 for the full control effect", "conditions": "SH-SY5Y GLuc-SERCaMP (Gaussia luciferase released on ER calcium loss) secretion, thapsigargin, luminescence; series mostly up to 38.4 µM; activity change, negative = inhibition: at the top concentration", "in_short": "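The SH-SY5Y reporter protocol was run at 3 concentrations up to 38.3 uM (primary) or 11 concentrations (follow-up): 16 h compound, 100 nM thapsigargin for 4 h, then extracellular luciferase luminescence.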", "values": [{"smiles": "Nc1ccc(N=Nc2ccccc2)c(N)n1", "outcome": "inactive"}, {"smiles": "CC(=O)Oc1cccc2c1C(=O)c1c(OC(C)=O)cc(C(=O)O)cc1C2=O", "activity change, negative = inhibition": "-8.25% (inactive)"}, {"smiles": "COc1ccc2nc(NC(=O)Nc3ccccc3)sc2c1", "activity change, negative = inhibition": "42.6% (inactive)"}, {"smiles": "CN(C)CCCSc1ccccc1NC(=O)/C=C/c1ccccc1", "activity change, negative = inhibition": "-28.9% (inactive)"}, {"smiles": "Oc1ccc(/C=C/c2cc(O)cc(O)c2)cc1", "outcome": "inactive"}, {"smiles": "O=C(O)Cc1cc(I)c(Oc2ccc(O)c(I)c2)c(I)c1", "outcome": "inactive"}]}, {"experiment": "A High-Content qHTS Against Drug Library for the Identification of Small Molecules that Inhibit DYT1 Early Onset Primary Dystonia-Associated Cell Pathology (AID 1645839; calls by dose curve)", "conditions": "HEK293 Flp-In EGFP-delE TorsinA, punctate imaging, 48 h; series mostly up to 46.1 µM; % pathology change, negative = correction: at the top concentration", "in_short": "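Induced EGFP-delE TorsinA cells are imaged after 48 h of compound treatment. Punctate fusion-protein distribution gives the %pathology value, while nuclei counts flag toxicity. Wild-type EGFP-hTOR1A cells define the normal pattern.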", "values": [{"smiles": "O=C1c2ccccc2C(=O)c2c1ccc(O)c2O", "% pathology change, negative = correction": "-6.93% (inactive)"}, {"smiles": "CC(=O)Oc1cccc2c1C(=O)c1c(OC(C)=O)cc(C(=O)O)cc1C2=O", "% pathology change, negative = correction": "3.69% (inactive)"}, {"smiles": "O=C(O)CCC(=O)c1ccc(-c2ccccc2)cc1", "% pathology change, negative = correction": "1.19% (inactive)"}, {"smiles": "O=C(OCc1ccccc1)c1ccc(O)cc1", "% pathology change, negative = correction": "-8.02% (inactive)"}, {"smiles": "COc1ccc2nc(NC(=O)Nc3ccccc3)sc2c1", "% pathology change, negative = correction": "-16.1% (inactive)"}, {"smiles": "CN(C)CCCSc1ccccc1NC(=O)/C=C/c1ccccc1", "% pathology change, negative = correction": "5.69% (inactive)"}]}]}
